HCV inh – blocks hepatitis C virus. Huh7.5.1 HCVcc-Cre infection, luciferase reporter, 44 h. Potency, µM (series often up to 41.8 µM), inactives show at the top dose activity change, negative = inhibition, actives largely listed as inhibitors. 340,000 compounds, 3.4% hits. AID 651820; further: potency means the concentration at half of the fitted maximal effect; on the % scale 0 is the no-effect control and ±100 the full control effect
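Reporter virus HCVcc-Cre (~0.5 moi) infects cells exposed to compound; seeding density 1,000 cells/well with 4 h settling beforehand. Luminescence, 15 sec read, taken 44 h post-infection following a 15 min RT substrate incubation.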
Shiga inhibitor – blocks Shiga toxin action in Vero cells. Vero cells, Shiga toxin protein synthesis inhibition reporter. 290,000 compounds, 9.2% hits. inhibition, % at 38.7 µM; in the data active means inhibition mostly above about 28%, no sharp cut-off; inactive means mostly below about 43%; further: 0% is about no effect
Cycloheximide cs – counter-screen for Shiga toxin inhibitors: cycloheximide protein synthesis inhibition; max response, %; cell reporter, cycloheximide protein synthesis inhibition counterscreen; 300,000 compounds, 12% hits; in the data active means max response mostly above about 13%, no sharp cut-off; inactive means mostly below about 14%; further: read at 38.3 µM for the half of the compounds with a filed dose; 0% is about no effect
Pf growth 96h – P. falciparum growth inhibition at 96 hours | Potency, µM (doses to about 28.7 µM), for inactives: top-dose activity change, negative = inhibition, hits mostly inhibitors | 320,000 compounds, 6.9% hits | P. falciparum luciferase reporter growth, 96 h; further: potency means the concentration at half of the fitted maximal effect; on the % scale 0 is the no-effect control and ±100 the full control effect
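Readout is luminescence from an integrated firefly luciferase in P. falciparum. Red cells, 2% hematocrit and 0.05% parasitemia final, were cultured with compound through two parasite generations (96 hours) at 37 C, 5% CO2.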
Pf growth 48h – P. falciparum growth inhibition at 48 hours (one generation) | P. falciparum luciferase growth in erythrocytes, 48 h | Potency, µM (highest dose often 28.7 µM), inactives show at the top dose activity change, negative = inhibition, hits mostly inhibitors | 310,000 compounds, 5.9% hits | AID 504832; further: potency means the concentration at half of the fitted maximal effect; on the % scale 0 is the no-effect control and ±100 the full control effect
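Luminescence readout; reporter = integrated firefly luciferase in P. falciparum. RBC culture at 2% hematocrit, 0.1% parasitemia final, 37 C/5% CO2; decreased signal taken as growth inhibition.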
HCMV antiviral – human cytomegalovirus inhibition | 410,000 compounds, 4.5% hits | HFF cells, HCMV-luciferase reporter, 72 h; hits give low values | AID 1259415 | activity change, negative = inhibition, % at 57.5 µM; in the data active means activity change below about -60%; inconclusive means no clear call, values can overlap the other calls; inactive means above about -39%; further: on the % scale 0 is the no-effect control and ±100 the full control effect
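Inhibition of viral replication was scored as loss of reporter luminescence in HFFs infected with HCMV-luciferase (MOI 1 PFU/cell) for 72 h; compounds tested at 2 doses, normalized to buffer and Salinomycin controls.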
* = called active by the depositor; [ ] = remark or other dose. Only some compounds are listed: those with a hit (about 21% of all), similar ones and a draw of the others. Unless noted, the call rests on the fitted dose curve; in most records, active means well fitted inhibition curve with a large enough effect; inconclusive means small, poorly fitted or top-dose-only effect, or another doubt; inactive means no such curve, though single readings can be large or run the other way.

`Cc1cc(C)n(S(=O)(=O)c2ccccc2)n1` gave HCV inh -11.6%, Shiga inhibitor -14.9, Cycloheximide cs 1.0, Pf growth 96h 4.9%, Pf growth 48h -0.7% and HCMV antiviral -1.6.
For O=C(c1ccc(N2CCN(C(=O)c3ccc(F)cc3F)CC2)cc1)c1cccc(F)c1 the results were HCV inh 11.2µM*, Shiga inhibitor 7.0, Cycloheximide cs 7.8, Pf growth 96h 10.4µM*, Pf growth 48h inconclusive and HCMV antiviral -35.5.
COc1ccc([C@@H](C)NC(=O)CCc2nnc(-c3cc(C)on3)o2)cc1 was read as HCV inh 6.5%, Shiga inhibitor -7.3, Cycloheximide cs 2.4, Pf growth 96h 2.94µM*, Pf growth 48h 18.9% and HCMV antiviral -0.4.
`CN1CCNC(=O)C1CC(=O)NCCc1ccccc1F` (centres undefined) gave HCV inh 8.3%, Shiga inhibitor 12.8, Cycloheximide cs -2.5, Pf growth 96h 13.1µM*, Pf growth 48h 43.5% and HCMV antiviral -16.5.
`Cc1ccccc1-c1nnc(SCC(=O)N(C)C2CCS(=O)(=O)C2)n1C` (centres undefined) gave HCV inh 31.7% and HCMV antiviral 2.4.
Screening Cc1cccc(C)c1NC(=O)Cn1c(=O)n(CCC(=O)NCc2ccccc2Cl)c(=O)c2sccc21 returned HCMV antiviral 7.5.
For CC(C)NC(=O)/C(C#N)=C\c1ccc(N(C)C)o1 the results were HCV inh -6.8%, Shiga inhibitor -5.6, Cycloheximide cs 2.8, Pf growth 96h 43.8%, Pf growth 48h inconclusive and HCMV antiviral -17.3.
Screening O=C(O)c1sccc1Oc1ccc(NS(=O)(=O)c2cccc(F)c2)cc1 returned HCV inh 15.6%, Shiga inhibitor -12.5, Cycloheximide cs 4.8, Pf growth 96h -1.9%, Pf growth 48h -11.8%[0.00184 µM] and HCMV antiviral -21.9.
COc1ccc(N(C)S(=O)(=O)c2cccc(C(=O)Nc3ccc4c(c3)OCCO4)c2)cc1 was read as HCV inh 10µM*, Shiga inhibitor 18.8, Cycloheximide cs 9.7, Pf growth 96h inconclusive, Pf growth 48h inconclusive and HCMV antiviral 97.2.
`COCCC(=O)N1CCC(Oc2ccc(C(=O)NCc3cccc(C)n3)cc2)CC1` gave Shiga inhibitor -15.6, Cycloheximide cs -1.8, Pf growth 96h 51.1%, Pf growth 48h 12.5% and HCMV antiviral 1.6.
For O=C(NCC(c1cccs1)S(=O)(=O)c1cccs1)c1ccccc1 (centres undefined) the results were HCMV antiviral -4.5.
For C=CCSc1nnc2c(n1)OC(c1cccnc1)Nc1ccccc1-2 (centres undefined) the results were HCV inh 22.1%, Shiga inhibitor 128.4*, Cycloheximide cs 26.6*, Pf growth 96h -75.5%, Pf growth 48h 10.6% and HCMV antiviral 92.4.
`O=C(Nc1ccc2ncccc2c1)c1ccccc1` gave HCV inh -0.7%, Shiga inhibitor -3.3, Cycloheximide cs -1.4, Pf growth 96h inconclusive, Pf growth 48h 1.2% and HCMV antiviral 2.3.
Screening C=C1c2ccccc2O[C@H](C(=O)OCC)[C@@H]1C1CCCCC1 (tested in a mixture with another compound) returned Shiga inhibitor inactive and Cycloheximide cs 7.3.
COc1ccc(Nc2cnn(-c3nc4ccccc4s3)c(=O)c2Cl)cc1 was read as HCV inh inconclusive, Shiga inhibitor 76.4*, Cycloheximide cs 48.1*, Pf growth 96h inconclusive, Pf growth 48h 72.9% and HCMV antiviral 26.9.
`O=C(c1cc(-c2ccc(Cl)c(Cl)c2)on1)N1CCCCC1` gave HCV inh -2.0%, Shiga inhibitor 119.6*, Cycloheximide cs 40.0*, Pf growth 96h inconclusive, Pf growth 48h 81.5% and HCMV antiviral 101.6.
Screening CC(=O)N(CCC(Cc1ccccc1)c1ccc2c(c1)OCO2)Cc1ccc(Cl)cc1 (centres undefined) returned HCV inh 11.2µM*, Shiga inhibitor 0.3, Cycloheximide cs 4.1, Pf growth 96h 8.28µM*, Pf growth 48h 9.28µM* and HCMV antiviral -32.6.
Screening c1ccc(-c2csc(NNC3=NCCCCC3)n2)cc1 returned HCV inh -14.6%, Shiga inhibitor 38.9, Cycloheximide cs 38.9*, Pf growth 96h inconclusive and HCMV antiviral -3.0.
For OCC1OC(n2cnc3c(=S)nc[nH]c32)C(O)C1O (centres undefined) the results were Pf growth 96h 9.53µM* and Pf growth 48h inconclusive.
O=C(NCCCCCCNC(=O)c1ccccc1O)c1ccccc1O was read as HCV inh 10µM*, Shiga inhibitor 8.1, Cycloheximide cs 9.8, Pf growth 96h inconclusive, Pf growth 48h 8.28µM* and HCMV antiviral -78.5*.
`Cc1ccc(S(=O)(=O)N2CCN(C(=O)C3CCCC3)CC2)cc1C` gave HCV inh 18.7%, Shiga inhibitor -3.3, Cycloheximide cs -1.1, Pf growth 96h -3.6%, Pf growth 48h -3.3% and HCMV antiviral -18.1.
Screening Cn1ccc(C(=O)N/N=C/c2ccncc2)n1 returned HCV inh 6.6%, Shiga inhibitor 27.9*, Cycloheximide cs 32.3*, Pf growth 96h -23.5%, Pf growth 48h 3.8% and HCMV antiviral -26.4.
Screening COc1ccc(C2=Nc3ccccc3N(C(=O)c3ccc(C)cc3)C2C(=O)NCc2ccccc2)cc1 (centres undefined) returned HCMV antiviral -12.0.
O=C(Cc1ccc(Cl)cc1)c1c[nH]c(C(=O)NCCCN2CCOCC2)c1 was read as HCV inh 7.9%, Shiga inhibitor 1.3, Cycloheximide cs -4.2, Pf growth 96h -6.9%, Pf growth 48h inconclusive and HCMV antiviral inconclusive.
Screening CCc1nnc(SCc2nc(-c3ccc(OC)cc3)oc2C)c2cc3sccc3n12 returned HCMV antiviral -14.5.
CCOCCCNC(=S)NCCCNc1nc2ccc(C)cc2cc1C#N was read as Shiga inhibitor -10.2, Cycloheximide cs 13.7, Pf growth 96h -27.5%, Pf growth 48h -10.0% and HCMV antiviral -90.6*.
Screening Cc1ncc(S(=O)(=O)c2ccccc2)c(-c2ccccc2)n1 returned HCV inh 16.4%, Shiga inhibitor -17.7, Cycloheximide cs -4.0, Pf growth 96h 3.4% and HCMV antiviral -17.8.
For C=CCN1C(C(=O)OCC)CSCCS1(=O)=O (centres undefined) the results were HCMV antiviral -1.0.
CCN(CC)C(=O)CC(c1ccc(N(C)C)cc1)c1c(OC)cc(OC)c2c(-c3ccccc3)cc(=O)oc12 (centres undefined) was read as HCV inh inconclusive, Shiga inhibitor -5.9, Cycloheximide cs -2.1, Pf growth 96h 2.08µM*, Pf growth 48h 3.7µM* and HCMV antiviral inconclusive.
Cc1nc(C(C)NC(=O)CCc2nnc(CCCc3ccccc3)o2)c(C)s1 (centres undefined) was read as HCV inh 0.6%, Shiga inhibitor 74.8*, Cycloheximide cs 31.7*, Pf growth 96h -25.1%, Pf growth 48h -2.9% and HCMV antiviral 48.3.
For O=C(NCc1cccnc1)C(=O)NCC1OCCCN1S(=O)(=O)c1ccc(F)cc1 (centres undefined) the results were Shiga inhibitor -33.7, Cycloheximide cs 0.5, Pf growth 96h 14.6%, Pf growth 48h 2.4% and HCMV antiviral 3.6.

High-throughput results deposited in PubChem by National Center for Advancing Translational Sciences (NCATS).
